Measurements taken from ChEMBL document CHEMBL1157539, “Thousands of chemical starting points for antimalarial lead identification” (Nature, 2010).

Test system: Plasmodium falciparum
Assay: GSK_TCMDC: Inhibition of Plasmodium falciparum 3D7 in whole red blood cells, using parasite LDH activity as an index of growth. Test compounds present at 2uM
Assay type: functional

Row | Compound | Inhibition [%]
1 | CCCc1cc(C)ccc1OCCCON1C(NC(=O)OCC)=NC(NC(=O)OCC)=NC1(C)C | 95
2 | Cc1sc(C)c(CNCCCNc2cc(=O)c3ccccc3[nH]2)c1Br.Cl | 93
3 | Cc1csc2nc(C(C)c3ccc(NC(=O)c4cccs4)cc3)oc(=O)c12 (stereo not given) | 90

Test system: Plasmodium falciparum
Assay: GSK_TCMDC: Inhibition of Plasmodium falciparum Dd2 in whole red blood cells, using parasite LDH activity as an index of growth. Test compounds present at 2uM
Assay type: functional

Row | Compound | Inhibition [%]
4 | CCOC(=O)c1nc(-c2cc(Cl)nc(Cl)c2)[nH]c1NC(=S)NCCCN1CCOCC1 | 71
5 | Brc1cc(Br)c2c(c1)C(NCCCNc1nc3ncccc3[nH]1)CCN2.O=C(O)CCC(=O)O (stereo not given) | 83
6 | Cl.O=C(/C=C/c1ccc(F)cc1)NC1CCC(CCN2CCCN(c3ccc(C(F)(F)F)cn3)CC2)CC1 (stereo not given) | 13
7 | O=C(NC1CCN(Cc2ccccc2O)C1)c1cccc(C(F)(F)F)c1.O=C(O)C(F)(F)F (stereo not given) | 62
8 | COc1ccc2c(Nc3ccc(N4CCN(C)CC4)cc3)cc(C)nc2c1 | 9
9 | O=C(NCc1ccc(F)cc1)Nc1cccc(-c2ccc(-c3nc4cc(F)ccc4[nH]3)cc2)c1 | 96
10 | COc1ccc2nccc([C@@H](O)CN3CCC(NCc4cc5cc(Cl)ccc5[nH]4)CC3)c2c1.O=C(O)C(=O)O | 64
11 | CC1(C)CCC(C)(C)c2c1ccc(C1CCN(CCCCNC(=O)c3ccc(-c4ccc(C#N)cc4)cc3)CC1)c2O | 85
12 | CCc1cc(NC(=O)Nc2ccnc3ccccc23)ccc1OC.Cl | 24
13 | Cc1cc(Nc2nc(Nc3cccc(Cl)c3)nc3ccccc23)n[nH]1 | 95
14 | CCOC(=O)c1ccc(NC(=O)Nc2cccc(-c3ccc(-c4nc5cc(F)ccc5[nH]4)cc3)c2)cc1 | 97
15 | CN1CCN(c2ccc3[nH]c(-c4ccc(Cc5cc(Cl)ccc5OCc5ccccc5)o4)nc3c2)CC1.Cl | 79
16 | O=C(O)C(F)(F)F.Oc1ccc(CCNc2nc(NCc3cccc(-c4cc(C(F)(F)F)ccc4Cl)c3)nc(N3CCNCC3)n2)cc1 | 8
17 | Cc1nc(-c2nc(N3CCC(C(N)=O)CC3)ncc2-c2ccsc2)sc1C | 33
18 | O=C(NCc1ccc(F)cc1)Nc1ccc(-c2ccc(-c3nc4ccccc4[nH]3)cc2)cc1 | 98
19 | COc1ccccc1-c1cccc(Nc2c(Nc3ccc(Cl)cc3)c(=O)c2=O)c1 | 47
20 | COc1ccc2nccc([C@@H](O)CN3CCC(NCc4ccc5sc(=O)[nH]c5c4)CC3)c2c1.O=C(O)C(=O)O | 0
21 | Cc1[nH]c(C)c(-c2ccc(-c3ccccc3)nc2)c(=O)c1Br | 95
22 | O=C(Nc1ccsc1)Nc1cccc(-c2ccc(-c3nc4cc(C(F)(F)F)ccc4[nH]3)cc2)c1 | 36

Row | Compound | Inhibition [%]
23 | O=C(Nc1ccc(S(=O)(=O)N2CCCCCC2)cc1)c1cc(-c2ccccc2O)n[nH]1 | 76
24 | COc1ccc(CN2CCCN(Cc3cccc(NC(=O)c4cc5ccccc5s4)c3)CC2)cc1.O=C(O)C(F)(F)F | 32
25 | O=C(NC1CCC(N2CCN(c3cccc(C(F)(F)F)c3)CC2)CC1)c1cc2ccccc2[nH]1 (stereo not given) | 22
26 | FC(F)(F)c1cccc(Nc2nc3nonc3nc2NC2C3CC4CC(C3)CC2C4)c1 (stereo not given) | 100
27 | CC(C)(C)c1ccc(CNC(=O)/C=C/c2ccc(-c3nc4cc(C(C)(C)C)ccc4[nH]3)cc2)cc1 | 66
28 | NS(=O)(=O)c1cccc(Nc2nccc(-c3cnn4ncccc34)n2)c1 | 89
29 | OC1CCC(Nc2ccc3ncc(-c4ccc(Cl)cc4)n3n2)CC1 (stereo not given) | 98
30 | Cc1cccc2nc(-c3cccc(-c4cccc(NC(=O)COc5ccccc5C(N)=O)c4)c3)[nH]c12 | 88
31 | O=C(Nc1cccc(CN2CCN(Cc3ccc(O)cc3)CC2)c1)c1ccc(-c2ccccc2)cc1.O=C(O)C(F)(F)F | 67
32 | CCCCSc1ccc2nc(-c3c[nH]c4ccc(C#N)cc34)cn2c1 | 37
33 | COc1ccc(C(=O)Nc2ccc3nc(N4CCCCC4)cc(C)c3c2)cc1OC | 7
34 | COc1ccc(Br)cc1/C=C/C(=O)Nc1ccc2c(c1)CCCN(C)C2 | 10
35 | CCCCCCCC1CC(CC(=O)Nc2ccnc3ccc(OC)cc23)CN1 (stereo not given) | 58
36 | COc1ccc(CC(=O)NC(CCCN2CCC(c3ccccc3)CC2)c2ccc(Cl)c(Cl)c2)cc1OC (stereo not given) | 57
37 | Cc1cc(=O)[nH]c2cc(Nc3ccnc(Nc4cccc(C(N)=O)c4)n3)ccc12.Cl | 98
38 | CC(C)(C)c1ccc(NC(=O)c2ccc(CN3CCCN(Cc4cccc(F)c4)CC3)cc2)cc1.O=C(O)C(F)(F)F | 8
39 | CCCc1cc(C)ccc1OCCCON1C(NC(=O)OCC)=NC(NC(=O)OCC)=NC1(C)C | 97
40 | Cc1sc(C)c(CNCCCNc2cc(=O)c3ccccc3[nH]2)c1Br.Cl | 15

Test system: HepG2
Assay: GSK_TCMDC: Percent inhibition of human HepG2 cell line. Test compounds present at 10uM.
Assay type: functional

Row | Compound | Inhibition [%]
41 | CCOC(=O)c1nc(-c2cc(Cl)nc(Cl)c2)[nH]c1NC(=S)NCCCN1CCOCC1 | 13
42 | Brc1cc(Br)c2c(c1)C(NCCCNc1nc3ncccc3[nH]1)CCN2.O=C(O)CCC(=O)O (stereo not given) | 5
43 | Cl.O=C(/C=C/c1ccc(F)cc1)NC1CCC(CCN2CCCN(c3ccc(C(F)(F)F)cn3)CC2)CC1 (stereo not given) | 29
44 | O=C(NC1CCN(Cc2ccccc2O)C1)c1cccc(C(F)(F)F)c1.O=C(O)C(F)(F)F (stereo not given) | 0
45 | COc1ccc2c(Nc3ccc(N4CCN(C)CC4)cc3)cc(C)nc2c1 | 23
46 | O=C(NCc1ccc(F)cc1)Nc1cccc(-c2ccc(-c3nc4cc(F)ccc4[nH]3)cc2)c1 | 7
47 | COc1ccc2nccc([C@@H](O)CN3CCC(NCc4cc5cc(Cl)ccc5[nH]4)CC3)c2c1.O=C(O)C(=O)O | 27
48 | CC1(C)CCC(C)(C)c2c1ccc(C1CCN(CCCCNC(=O)c3ccc(-c4ccc(C#N)cc4)cc3)CC1)c2O | 81
49 | CCc1cc(NC(=O)Nc2ccnc3ccccc23)ccc1OC.Cl | 0
50 | Cc1cc(Nc2nc(Nc3cccc(Cl)c3)nc3ccccc23)n[nH]1 | 9
51 | CCOC(=O)c1ccc(NC(=O)Nc2cccc(-c3ccc(-c4nc5cc(F)ccc5[nH]4)cc3)c2)cc1 | 40
52 | CN1CCN(c2ccc3[nH]c(-c4ccc(Cc5cc(Cl)ccc5OCc5ccccc5)o4)nc3c2)CC1.Cl | 27
53 | O=C(O)C(F)(F)F.Oc1ccc(CCNc2nc(NCc3cccc(-c4cc(C(F)(F)F)ccc4Cl)c3)nc(N3CCNCC3)n2)cc1 | 33
54 | Cc1nc(-c2nc(N3CCC(C(N)=O)CC3)ncc2-c2ccsc2)sc1C | 0
55 | O=C(NCc1ccc(F)cc1)Nc1ccc(-c2ccc(-c3nc4ccccc4[nH]3)cc2)cc1 | 43
56 | COc1ccccc1-c1cccc(Nc2c(Nc3ccc(Cl)cc3)c(=O)c2=O)c1 | 20
57 | COc1ccc2nccc([C@@H](O)CN3CCC(NCc4ccc5sc(=O)[nH]c5c4)CC3)c2c1.O=C(O)C(=O)O | 1
58 | Cc1[nH]c(C)c(-c2ccc(-c3ccccc3)nc2)c(=O)c1Br | 0
59 | O=C(Nc1ccsc1)Nc1cccc(-c2ccc(-c3nc4cc(C(F)(F)F)ccc4[nH]3)cc2)c1 | 45
60 | O=C(Nc1ccc(S(=O)(=O)N2CCCCCC2)cc1)c1cc(-c2ccccc2O)n[nH]1 | 16

Row | Compound | Inhibition [%]
61 | COc1ccc(CN2CCCN(Cc3cccc(NC(=O)c4cc5ccccc5s4)c3)CC2)cc1.O=C(O)C(F)(F)F | 32
62 | O=C(NC1CCC(N2CCN(c3cccc(C(F)(F)F)c3)CC2)CC1)c1cc2ccccc2[nH]1 (stereo not given) | 23
63 | FC(F)(F)c1cccc(Nc2nc3nonc3nc2NC2C3CC4CC(C3)CC2C4)c1 (stereo not given) | 72
64 | CC(C)(C)c1ccc(CNC(=O)/C=C/c2ccc(-c3nc4cc(C(C)(C)C)ccc4[nH]3)cc2)cc1 | 35
65 | NS(=O)(=O)c1cccc(Nc2nccc(-c3cnn4ncccc34)n2)c1 | 39
66 | OC1CCC(Nc2ccc3ncc(-c4ccc(Cl)cc4)n3n2)CC1 (stereo not given) | 57
67 | CN(C)c1ccc(NC(=O)Nc2ccnc3ccccc23)cc1Br.Cl | 21
68 | Cc1cccc2nc(-c3cccc(-c4cccc(NC(=O)COc5ccccc5C(N)=O)c4)c3)[nH]c12 | 22
69 | O=C(Nc1cccc(CN2CCN(Cc3ccc(O)cc3)CC2)c1)c1ccc(-c2ccccc2)cc1.O=C(O)C(F)(F)F | 40
70 | CCCCSc1ccc2nc(-c3c[nH]c4ccc(C#N)cc34)cn2c1 | 3
71 | COc1ccc(C(=O)Nc2ccc3nc(N4CCCCC4)cc(C)c3c2)cc1OC | 15
72 | COc1ccc(Br)cc1/C=C/C(=O)Nc1ccc2c(c1)CCCN(C)C2 | 8
73 | CCCCCCCC1CC(CC(=O)Nc2ccnc3ccc(OC)cc23)CN1 (stereo not given) | 22
74 | COc1ccc(CC(=O)NC(CCCN2CCC(c3ccccc3)CC2)c2ccc(Cl)c(Cl)c2)cc1OC (stereo not given) | 28
75 | Cc1cc(=O)[nH]c2cc(Nc3ccnc(Nc4cccc(C(N)=O)c4)n3)ccc12.Cl | 27
76 | O=C(NCCCCN1CCC(c2ccc3c(c2OCCOCCO)CCCC3)CC1)c1ccc(-c2ccc(C(F)(F)F)cc2)cc1 | 44
77 | CC(C)(C)c1ccc(NC(=O)c2ccc(CN3CCCN(Cc4cccc(F)c4)CC3)cc2)cc1.O=C(O)C(F)(F)F | 51
78 | CCCc1cc(C)ccc1OCCCON1C(NC(=O)OCC)=NC(NC(=O)OCC)=NC1(C)C | 62
79 | Cc1sc(C)c(CNCCCNc2cc(=O)c3ccccc3[nH]2)c1Br.Cl | 0
80 | Cc1csc2nc(C(C)c3ccc(NC(=O)c4cccs4)cc3)oc(=O)c12 (stereo not given) | 0
